Source: PubChem BioAssay
IL-1B inflam inh = qHTS for Inhibitors of Inflammasome Signaling: IL-1-beta AlphaLISA Primary Screen; THP-1 LPS/ATP IL-1B secretion, AlphaLISA, 16 h; active compounds read low; activity change, % at 57.5 µM; 4.7% of 360,000 active; in the data active = activity change below about -50%; inconclusive = mostly about -30% to -49%
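Secreted IL-1B measured by AlphaLISA bead assay after 16 h compound exposure of THP-1 cells; compounds (final up to 57.5 uM) added 1 h before LPS (250 ng/mL) and ATP (1.25 mM) stimulation; lower signal means less secretion.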
DT40 TDP1 CPT = qHTS for Inhibitors of human tyrosyl-DNA phosphodiesterase 1 (TDP1): qHTS in cells in presence of CPT | AID 686979, 2013 | 12% of 420,000 active | chicken DT40 Tdp1-/-;hTDP1 cells + 20 nM CPT, ATP luminescence, 48 h | Potency, µM (highest dose often 46.2 µM), inactives show at the top dose activity change, negative = growth inhibition, actives largely listed as inhibitors; note: potency is the fitted concentration of half-maximal effect; nearly all actives have a fitted effect of over 55% in size
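Chicken DT40 Tdp1-/- cells stably complemented with human TDP1 were seeded at 400 cells/well in medium containing 20 nM camptothecin, exposed to pin-transferred compounds, and grown at 37 °C for at least 48 hr. Viability was read as ATP luminescence.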
CtBP-E1A inh = qHTS Assay for Inhibitors of the CtBP/E1A Interaction. activity change, % (concentration not given with the values). 0.49% of 340,000 active. AlphaScreen GST-E1A/His-CtBP binding, 1536-well; active compounds read low; in the data active = activity change below about -65%; inconclusive = mostly about -30% to -63%
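GST-E1A and His-tagged CtBP (125 nM each as 5X stock) were preincubated with pin-transferred compound for 2 h at 37 °C in the dark, then glutathione donor and nickel acceptor beads were added for 1 h before AlphaScreen reading.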
TDP1 cell noCPT = qHTS for Inhibitors of human tyrosyl-DNA phosphodiesterase 1 (TDP1): qHTS in cells in absence of CPT | Potency, µM (titrated, usually from 46.2 µM), inactives show at the top dose activity change, negative = growth inhibition, actives largely listed as inhibitors | DT40 Tdp1-/- hTDP1 cells, no CPT, ATP luminescence, 48 h | 15% of 420,000 active; note: potency is the fitted concentration of half-maximal effect; nearly all actives have a fitted effect of over 55% in size
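Chicken DT40 Tdp1-/- cells stably complemented with human TDP1 were seeded at 400 cells/well with DMSO in place of 20 nM camptothecin. After compound pinning, cells grew at least 48 hr at 37 °C; viability read by CellTiter-Glo luminescence.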
Six1-Eya2 blk = qHTS Assay for Inhibitors of the Six1/Eya2 Interaction | Homeobox protein SIX1 (Homo sapiens) + Protein phosphatase EYA2 (Homo sapiens), … | AlphaScreen GST-Six1/His-Eya2 binding, biochemical; active compounds read low | activity change, % (test concentration not listed) | 0.56% of 360,000 active | AID 651725, 2012; in the data active = activity change below about -65%; inconclusive = mostly about -30% to -63%
Target sequence (O00167 whole entry, looked up): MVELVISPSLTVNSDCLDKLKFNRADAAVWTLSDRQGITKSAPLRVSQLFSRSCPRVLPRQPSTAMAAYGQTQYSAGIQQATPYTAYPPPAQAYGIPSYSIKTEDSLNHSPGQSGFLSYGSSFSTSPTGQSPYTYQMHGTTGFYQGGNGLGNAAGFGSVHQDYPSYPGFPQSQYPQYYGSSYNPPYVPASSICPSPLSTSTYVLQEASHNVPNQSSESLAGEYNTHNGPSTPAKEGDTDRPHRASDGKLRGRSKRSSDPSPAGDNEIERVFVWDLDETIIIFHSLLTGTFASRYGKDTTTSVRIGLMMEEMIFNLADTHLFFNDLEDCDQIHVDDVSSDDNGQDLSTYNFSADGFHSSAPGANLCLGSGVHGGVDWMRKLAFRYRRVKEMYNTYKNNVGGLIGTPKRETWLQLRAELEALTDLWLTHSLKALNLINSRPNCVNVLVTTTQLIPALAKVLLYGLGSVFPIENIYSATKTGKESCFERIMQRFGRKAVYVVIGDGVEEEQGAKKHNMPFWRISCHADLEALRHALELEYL
Target sequence (Q15475 whole entry, looked up): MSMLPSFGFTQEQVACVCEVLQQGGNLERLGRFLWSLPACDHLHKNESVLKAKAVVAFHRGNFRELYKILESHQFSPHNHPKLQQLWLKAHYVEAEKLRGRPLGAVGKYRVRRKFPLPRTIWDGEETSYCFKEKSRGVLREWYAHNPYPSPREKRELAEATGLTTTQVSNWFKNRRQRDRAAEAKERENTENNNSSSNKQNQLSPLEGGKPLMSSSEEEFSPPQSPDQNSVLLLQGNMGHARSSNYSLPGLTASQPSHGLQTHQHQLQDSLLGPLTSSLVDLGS
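Homogeneous AlphaScreen proximity assay pairing GST-Six1 with His-tagged Eya2 (added as 5X mix: 250 nM and 500 nM) in 50 mM Tris pH 8.0, 300 mM NaCl, 1 mM TCEP. Glutathione donor and nickel acceptor beads; 1 h, 37 °C, dark.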
TDP1 inh = qHTS Assay for Inhibitors of Tyrosyl-DNA Phosphodiesterase (TDP1) | Tyrosyl-DNA phosphodiesterase 1 (Homo sapiens), Q9NUW8 | Potency, µM (titrated, usually from 130 µM), for the others: top-dose activity change, negative = inhibition, hits mostly inhibitors | 0.28% of 350,000 active | recombinant TDP1, AlphaScreen DNA substrate cleavage; note: potency is the fitted concentration of half-maximal effect; nearly all actives have a fitted effect of over 40% in size
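AlphaScreen read-out: signal falls as enzyme removes the 3' tyrosine-FITC from a 5'-biotinylated DNA oligo (15 nM, 5 min, RT). Enzyme was E. coli-made recombinant Tdp1 at 1 nM, exposed to compound for 15 min beforehand; beads 10 ug/ml, 10 min.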
Starred values were filed as active, the others as inactive; ? = inconclusive; . = not tested or not shown; ! = not active in a repeat; [ ] = another dose, or the depositor's remark. In the library only some 18% were active in any assay of this set; here they are far more common. Unless noted, calls come from the whole dose curve; as a rule, active = well fitted curve in the direction sought with a large enough effect; inconclusive = small, poorly fitted or top-dose-only effect, or another doubt; inactive = no such curve, though single readings can be large; an effect the other way counts as inactive or inconclusive. % is set by controls: 0 for no effect and ±100 for the full control effect.

SMILES	IL-1B inflam inh	DT40 TDP1 CPT	CtBP-E1A inh	TDP1 cell noCPT	Six1-Eya2 blk	TDP1 inh
COc1ccc(OC)c(NC(=O)c2cccc3c2C(=O)N(C2CCCCC2)C3)c1	-7	?	.	16µM*!	-5	6%
Cc1cc(C)cc(NC(=O)Cn2c(=O)oc3cc(S(=O)(=O)N4CCC(C)CC4)ccc32)c1	1	6.5µM*	0	15µM*	-6	4%
COc1ccc(CNC(=O)c2ccc3nc(CCc4ccccc4)oc3c2)cc1OC	.	18µM*	.	16µM*	.	4%
Cc1ccc(S(=O)(=O)N2[C@@H](c3ccccc3)C(C(=O)O)=CC[C@H]2c2ccc3c(c2)OCO3)cc1	16	2%	.	-2%	1	6%
Cc1cccc2c(=O)c(-c3ccc(Cl)cc3)c(NC(=O)c3ccco3)oc12	50	-5%	-4	8%	-6	2%
COc1ccccc1CN1CCNC(=O)C1CC(=O)NCCOc1cccnc1 (stereo not drawn)	33	-25%	4	-1%	0	-1%
CCN(CC)c1ccc(NC(=O)C(C)C)cc1	-5	-25%	3	20%	-1	-3%
COc1cc(C(CCN2CCCC2)c2c(OC)cc(OC)c3c(C)cc(=O)oc23)cc(OC)c1OC (stereo not drawn)	7	13µM*	-6	23µM*	-6	7%
O=C(COC(=O)c1cc(-c2cccs2)nc2ccccc12)NCc1ccco1	-6	?	-1	?	-19	-10%
CC(C)(C)NC(=O)C(c1ccccc1F)n1c(=O)c(-c2cc3ccccc3[nH]2)nc2ccccc21 (stereo not drawn)	4	?	39	13µM*	38	.
COc1ccccc1-c1cc(NC(C)=O)c2ncc(-c3ccccc3)n2c1	-28	21µM*	2	9.2µM*	0	.
COC(=O)c1sc2ccccc2c1S(=O)(=O)N1CCN(c2ccc(C(C)=O)cc2)CC1	.	16µM*	.	?	.	8%
CCOC(=O)CC(=O)CSc1nc2c(sc(=S)n2-c2ccc(C)c(C)c2)c(=O)[nH]1	-4	-3%	-15	-14%	-12	.
CCOC(=O)Nc1nc(-c2ccccc2)c(C(=O)c2ccc(Cl)cc2)s1	36	0.73µM*	-6	0.92µM*	-11	9%
C/C(=N\NC(=O)c1nn(C)cc1Cl)c1ccncc1	-2	2%	24	4%	14	5%
COCCCNC(=O)C[C@H]1C[C@H](C(=O)N2CCOCC2)[C@@]2(C)c3[nH]c4ccc(Cl)cc4c3CCN2C1=O	-11	?	1	-11%	-1	1%[56.1 µM]
COc1cc(/C=N/NC(=O)CSCc2ccc([N+](=O)[O-])cc2)cc(OC)c1OC	0	-29%	-6	?	-1	-10%
CC(C)(C)N(Cc1ccccc1)C(=O)c1cc2ccccc2o1	5	?	.	12µM*	-2	-3%
CC1=C(C(=O)OC2CCCCCC2)C(c2ccc(Cl)cc2)CC(=O)N1 (stereo not drawn)	.	?	.	?	.	0%
CCC(=O)NC1=C(C#N)C2(CCCC2)Cc2ccccc21	2	24%	7	-16%	1	4%
COCC1CCN(C(=O)C2CCC(=O)N(CCc3ccc(Cl)cc3)C2)CC1 (stereo not drawn)	9	-23%	0	3%	6	3%
CCOC(=O)Nc1ccc2c(c1)N(C(=O)N1CCN(C)CC1)c1ccccc1CC2	-21	-34%	.	?	-7	3%
Cc1ccc(C(C(=O)NC2CCCC2)N(C(=O)Cc2cccs2)c2ccc(C)c(C)c2)o1 (stereo not drawn)	-74*	?	-1	22µM*	-9	3%
COc1ccc(CN(C)C(=O)c2ccc(NS(=O)(=O)c3ccc(F)cc3)cc2)c(OC)c1	-4	-24%	-1	-1%	-2	2%
COc1ccc(C2=Nc3ccccc3N(C(=O)c3ccc4c(c3)OCO4)C2C(=O)NCc2ccccc2)cc1 (stereo not drawn)	-7	?	-2	?	-5	.
SMILES	IL-1B inflam inh	DT40 TDP1 CPT	CtBP-E1A inh	TDP1 cell noCPT	Six1-Eya2 blk	TDP1 inh
CC(NC(=O)c1c2c(nc3ccccc13)C(=O)N(C1CCCCC1)C2)c1ccccc1 (stereo not drawn)	.	16µM*	.	18µM*	.	11%
O=C(Nc1ccc2c(c1)OCO2)N1CCN(c2ccc(F)cc2)CC1	-13	?	-3	?	-6	-2%
O=C(COc1ccccc1)Nc1c(C(=O)N2CCC(N3CCCCC3)CC2)oc2ccccc12	-5	?	.	?	-1	3%
C[C@]12c3[nH]c4ccc(Cl)cc4c3CCN1C(=O)[C@@H](CC(=O)NCc1cccc(C(F)(F)F)c1)C[C@@H]2C(=O)N1CCOCC1	-56*	?	-6	?	-5	2%[56.1 µM]
O=S(=O)(c1ccc(OC(F)(F)F)cc1)N1CCCC(c2ccccc2)C1 (stereo not drawn)	-4	-9%	.	-28%	7	.
CCOc1ccc(NS(=O)(=O)c2ccc(C(=O)N(C)CC(=O)Nc3ccc(C)cc3)cc2)cc1	?	?	-3	16µM*	-8	-2%
COc1ccccc1/C=C/CN1CCCC(CO)(CCc2ccccc2)C1 (stereo not drawn)	-94*	21µM*	-8	?	-2	.
COc1ccc(NC(=O)c2nc(S(C)(=O)=O)ncc2N(Cc2ccc(C)cc2)Cc2ccco2)cc1Cl	.	?	.	18µM*	.	6%
Fc1ccccc1Cn1cc(C(=S)N2CCOCC2)c2ccccc21	-25	?	.	16µM*	-25	.
Cc1ccc(S(=O)(=O)N=S(CC2CC2(Cl)Cl)CC2CC2(Cl)Cl)cc1 (stereo not drawn)	-5	23µM*	2	26µM*	2	0%
COc1cccc(C(=O)NCc2nc(-c3ccccc3)no2)c1OC	.	-29%	.	?	.	4%
Cc1ccc(C2=NNC(=Nc3ccc(F)cc3)SC2)cc1	-74*	?	-28	?	-25	3%
CC1C(=O)N2CCCc3cc(S(=O)(=O)NCc4ccc(Cl)cc4)cc1c32 (stereo not drawn)	0	?	0	?	3	3%
CCOC(=O)C1CCCN(C(=O)c2ccc3c(c2)OCCO3)C1 (stereo not drawn)	16	1%	8	-21%	2	0%
C=C(C)Cn1c(SCC(=O)N/N=C/c2ccccc2OCC(=O)O)nnc1-c1ccc(Br)cc1	0	-2%	.	4%	-6	3%
COc1ccc(C2/C=C\CN(CC(C)(C)C)CC(=O)N2Cc2ccc(F)cc2)cc1 (stereo not drawn)	-11	?	0	?	22	0%
COc1ccccc1C(=O)NCC(=O)N1CCN(C/C=C/c2ccccc2)CC1	-7	?	-5	?	0	1%
S=C(Nc1ccc(Oc2ccccc2)cc1)NC1CCCCC1	-15	26µM*	-6	?	-8	0%
CN(C)c1ccc(/C=C/C=N/Nc2nc(N3CCOCC3)nc(N3CCOCC3)n2)cc1	-14	16µM*	.	?	1	3%
